{"source": "ChEMBL document CHEMBL3988442", "about": "“University of Dundee, Small-Polar-MMV Screening Library” (2021)", "data": [{"target": "AMP-activated protein kinase, AMPK (Homo sapiens) (UniProt P54646+O43741+P54619+Q9UGJ0+Q9Y478+Q13131+Q9UGI9)", "assay": "AMP-dependent Kinase enzyme assay. An in vitro enzyme assay that detects ADP turnover that is directly proportional to AMPK activity. This uses naive AMPK that is activated during the assay with MK-8722", "format": "functional", "set-up": "scale not given: direction of the effect not stated beside the values", "settings": "30 µM", "units": {"Percent Effect": "%"}, "values": [{"smiles": "Cc1cc(C(=O)NC2CCN(c3nnc(C)c(C)c3C#N)CC2)no1", "Percent Effect": -21.4}, {"smiles": "Cc1cnn(Cc2cccc(OCC(N)=O)c2)c1", "Percent Effect": -0.231}, {"smiles": "Cc1nc(C2CCCN2CCOCC2CC2)no1", "note": "(centres undefined)", "Percent Effect": -0.854}, {"smiles": "Cn1cc(S(=O)(=O)Nc2ccc3[nH]c(C4CCC4)nc3c2)cn1", "Percent Effect": -6.7}, {"smiles": "CCN1CCC(CC(=O)NCCc2nc(O)cc(O)n2)CC1", "Percent Effect": -0.635}, {"smiles": "CNC(=O)Cc1ccc(NC(=O)NCc2nc(C)sc2C)cc1", "Percent Effect": 0.571}, {"smiles": "Cc1ncc(CC(=O)N2CCCCC2CCN2CCCC2)c(=O)[nH]1", "note": "(centres undefined)", "Percent Effect": 0.508}, {"smiles": "Cc1nn(-c2ccccc2)c2nc(C(C)(C)CN3CCN(C)CC3)[nH]c12", "Percent Effect": 9.98}, {"smiles": "Cc1cc(F)ccc1N1CCCC(NC(=O)CCCn2ccnc2)C1", "note": "(centres undefined)", "Percent Effect": 8.09}, {"smiles": "O=C(Cn1cccnc1=O)NCc1cccnc1OCC(F)(F)F", "Percent Effect": 0.146}, {"smiles": "COCCNc1ccc(CNCc2cnc3nc(C)cc(C)n23)cc1", "Percent Effect": -9.48}, {"smiles": "CC(C)c1cc(C(=O)N(Cc2ccncc2)CC2CCCO2)no1", "note": "(centres undefined)", "Percent Effect": -4.12}, {"smiles": "CN(C(=O)c1cccc(C#N)c1)c1nnc(C2CCOC2)s1", "note": "(centres undefined)", "Percent Effect": 5.31}, {"smiles": "CN(C)c1ncccc1NC(=O)COCC1CC1", "Percent Effect": 2.89}, {"smiles": "Cc1ccc(OCC2CCCN(c3cc(C(N)=O)ccn3)C2)cc1", "note": "(centres undefined)", "Percent Effect": 2.7}, {"smiles": "CCOCCC(=O)NCC1CCCO1", "note": "(centres undefined)", "Percent Effect": 0.034}, {"smiles": "COC(=O)c1cccc(C(=O)N(CCC#N)CC(C)(C)C)c1", "Percent Effect": 2.62}, {"smiles": "Cc1ccc(-c2noc(C3CCN3C(=O)c3cc[nH]n3)n2)s1", "note": "(centres undefined)", "Percent Effect": 16}, {"smiles": "COc1ccc(-c2cc3nc(CCNC(=O)CN(C)C)nn3cn2)cc1", "Percent Effect": 15}, {"smiles": "Cc1cc(=O)n2nc(Oc3ccc(Cl)c(C)c3)sc2n1", "Percent Effect": -6.95}, {"smiles": "Cc1cc(C)nc(NC2CCN(CCOC(C)C)CC2)n1", "Percent Effect": 7.53}, {"smiles": "OCCc1ncnn1Cc1cccc(Cl)c1", "Percent Effect": 32.2}, {"smiles": "Cc1ccccc1-n1cc(CN(C)C[C@@H]2CCCN3CCCC[C@H]23)cn1", "Percent Effect": -2.73}, {"smiles": "CCC(c1ccc(F)cc1)S(=O)(=O)CCO", "note": "(centres undefined)", "Percent Effect": 0.117}, {"smiles": "Cc1ccc(-c2cn(C3CCN(C(=O)[C@H]4CCCO4)CC3)nn2)cc1", "Percent Effect": -0.746}, {"smiles": "COc1ccc(C(=O)N2C[C@@H](NC(=O)N(C)C)[C@H](C(C)C)C2)c(OC)n1", "Percent Effect": 1.82}, {"smiles": "CN(Cc1ccc2c(c1)OCCO2)c1ncc(S(N)(=O)=O)s1", "Percent Effect": -1.85}, {"smiles": "CCn1cc(NC(=O)NCCN2CCCCCC2=O)cn1", "Percent Effect": 87.7}, {"smiles": "CSCCC(NC(=O)c1ccccc1)C(=O)N(C)Cc1ccsc1", "note": "(centres undefined)", "Percent Effect": -4.15}, {"smiles": "COC(=O)C1(NCC(=O)Nc2cc(C)ccc2OC)CCCCC1", "Percent Effect": -3.05}, {"smiles": "CCc1nn(C)c(Cl)c1CN1CCCC2(CC1)CN(C)C(=O)O2", "note": "(centres undefined)", "Percent Effect": -9.39}, {"smiles": "CC(=O)N1CCc2c(nc(N(C)C)nc2NCCCn2ccnc2)C1", "Percent Effect": 2.43}, {"smiles": "Cc1cnn(C2CN(CCCOc3ccc(C#N)cc3)C2)c1", "Percent Effect": -0.666}, {"smiles": "c1ccn2c(C3CCCN3Cc3nc(C4CC4)no3)nnc2c1", "note": "(centres undefined)", "Percent Effect": 2.28}, {"smiles": "CC(Oc1cccc(Cl)c1)C(=O)Nc1cnn(CCN(C)C)c1", "note": "(centres undefined)", "Percent Effect": -7.28}, {"smiles": "CCCC(=O)NC1CCCN(Cc2cccs2)C1", "note": "(centres undefined)", "Percent Effect": 5.79}, {"smiles": "COc1ccccc1CCN(C)C(C)c1nc(-c2cccnc2)no1", "note": "(centres undefined)", "Percent Effect": 1.66}, {"smiles": "Cc1cc(C2CCCN(CC(=O)N3CCc4ccccc43)C2)n[nH]1", "note": "(centres undefined)", "Percent Effect": -5.04}, {"smiles": "O=S(=O)(NCCCn1cncn1)c1ccc2c(c1)CCC2", "Percent Effect": 8.86}]}]}
